Inconclusive results are not listed. Active and inactive are the calls of the source. Unless noted, calls come from the whole dose curve; as a rule, active = well fitted curve in the direction sought with a large enough effect; inconclusive = small, poorly fitted or top-dose-only effect, or another doubt; inactive = no such curve, though single readings can be large; an effect the other way counts as inactive or inconclusive.
Legend:
[1] = qHTS to identify inhibitors of the type 1 interferon - major histocompatibility complex class I in skeletal muscle: primary screen against the NCATS LOPAC collection (AID 1347405);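 note: human myoblasts with HiBiT tag on endogenous HLA-B stimulated by IFN-beta; lytic HiBiT luminescence reporting HLA-B protein level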; note: potency is the fitted concentration of half-maximal effect; for activity change, negative = inhibition: % is set by controls: 0 for no effect and ±100 for the full control effect
How it was run: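 IFN-beta-stimulated (4 ng/ml) HLA-B HiBiT knock-in myoblasts, compound-treated 24 hrs up to 46 uM final; signal via LgBiT complementation and furimazine luminescence.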

[2] = qHTS to identify inhibitors of the type 1 interferon - major histocompatibility complex class I in skeletal muscle: primary screen against the NCATS Pharmaceutical Collection (AID 1347407);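 note: luminescence of HiBiT knocked into endogenous HLA-B as interferon-induced MHC class I level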; note: potency is the fitted concentration of half-maximal effect; for activity change, negative = inhibition: % is set by controls: 0 for no effect and ±100 for the full control effect
How it was run: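 HLA-B HiBiT myoblasts, dexamethasone-free growth medium + 4 ng/ml IFN-b; compounds pinned 1 h after seeding, […] from 46 uM; 24 h, 37 C, 5% CO2; lytic HiBiT detection, 10 min RT, luminescence.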

[3] = qHTS for inhibitors of adenylyl cyclases using a fission yeast platform: a pilot screen against the NCATS LOPAC library (AID 1347410);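 note: plate controls were DMSO vehicle for no effect and DPI positive control for full effect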
How it was run: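 Read-out: fbp1-GFP fluorescence by laser scanning cytometry (488 nm laser), a gain of signal when AC/cAMP-PKA signalling is inhibited. Strain CHP2027 expressing AC9, GNAS and PDE4D2; compounds at up to 57 µM; 18 h, 30C.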

[4] = qHTS to identify inhibitors of the type 1 interferon - major histocompatibility complex class I in skeletal muscle: primary screen against the NCATS Mechanism Interrogation Plate v5.0 (MIPE) Libary (AID 1347411); note: nearly all actives have a fitted effect of over 65% in size; note: potency is the fitted concentration of half-maximal effect;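 for activity change, negative = inhibition: plate controls were vehicle for no effect and reference inhibitor for full effect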
How it was run: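 IFN-beta-driven (4 ng/ml) HLA-B-HiBit expression in CRISPR-tagged C25cl48 myoblasts; compounds 11-pt, 1:3, max 46 uM, 24 hr exposure; lytic NanoLuc complementation luminescence.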

[5] = target: Protein phosphatase 1D (Homo sapiens) (UniProt O15297); experiment: RapidFire Mass Spectrometry qHTS Assay for Modulators of WT P53-Induced Phosphatase 1 (WIP1) (AID 1347424);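 note: amount of dephosphorylated VEPPL-S-QETFS peptide product formed by WIP1; series mostly up to about 63 µM; plate controls were DMSO wells for no effect and GSK830371 inhibitor control at 10 µM for full effect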
Protein phosphatase 1D (Homo sapiens), sequence (O15297 whole entry, looked up): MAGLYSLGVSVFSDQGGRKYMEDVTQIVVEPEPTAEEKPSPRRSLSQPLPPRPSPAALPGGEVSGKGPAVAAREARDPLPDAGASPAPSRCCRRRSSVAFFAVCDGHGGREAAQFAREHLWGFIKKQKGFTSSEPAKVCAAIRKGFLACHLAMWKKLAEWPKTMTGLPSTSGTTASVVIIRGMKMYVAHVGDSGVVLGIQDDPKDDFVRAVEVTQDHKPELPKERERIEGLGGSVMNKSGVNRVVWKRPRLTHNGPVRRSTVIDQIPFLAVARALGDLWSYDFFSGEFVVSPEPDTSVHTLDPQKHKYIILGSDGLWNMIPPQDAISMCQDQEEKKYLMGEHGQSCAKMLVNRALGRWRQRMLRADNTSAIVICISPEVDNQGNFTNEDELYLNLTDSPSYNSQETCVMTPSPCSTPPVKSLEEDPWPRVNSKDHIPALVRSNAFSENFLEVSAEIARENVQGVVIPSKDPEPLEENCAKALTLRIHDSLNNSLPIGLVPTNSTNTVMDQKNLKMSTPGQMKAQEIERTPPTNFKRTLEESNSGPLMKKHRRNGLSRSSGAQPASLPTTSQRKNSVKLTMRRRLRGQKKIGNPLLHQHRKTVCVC
How it was run: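 RapidFire mass spectrometry measured dephosphorylated peptide after 5 min room-temperature reaction of 2 uM VEPPL-pS-QETFS with 10 nM WIP1 (50 mM Tris-HCl pH 7.5, 30 mM MgCl2, 0.1 mM EGTA, BSA), following 1 hr compound preincubation; 1 uM isotope-labelled product standard.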

[6] = target: Protein phosphatase 1D (Homo sapiens) (UniProt O15297); experiment: Rhodamine-PBP qHTS Assay for Modulators of WT P53-Induced Phosphatase 1 (WIP1) (AID 1347425); note: % of control where 0% means no effect
How it was run: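 WIP1 (5 nM final) was preincubated with compound for 1 hour at room temperature. It then dephosphorylated 10 uM VEPPL-pS-QETFS peptide in Tris-HCl pH 7.5 with 30 mM MgCl2. Released Pi was detected by 10 uM Rh-PBP fluorescence (ex 525/em 598 nm) read at 1-min intervals for 11 min, as delta f1 - f0.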

[7] = Validation qHTS assay for inhibitors of Activation Induced Cytidine Deaminase (AID): UDG Counterscreen signal (AID 1347427); note: 0% is about no effect
How it was run: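 Fluorescence at 560 nm excitation, 665 nm emission reports UDG signal after 250 mM NaOH (2x) addition and 30 min. Enzymes (AID 1 uM, UDG 2 U/mL, at 4/3x) preincubated 10 min with compound, then 4 h with 4x 250 nM DJC20/DJC23 substrate at room temperature.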

[8] = target: Single-stranded DNA cytosine deaminase (Homo sapiens) (UniProt Q9GZX7); experiment: Validation qHTS assay for inhibitors of Activation Induced Cytidine Deaminase (AID): AID signal (AID 1347429); note: % is set by controls: 0 for no effect and ±100 for the full control effect
Single-stranded DNA cytosine deaminase (Homo sapiens), sequence (Q9GZX7 whole entry, looked up): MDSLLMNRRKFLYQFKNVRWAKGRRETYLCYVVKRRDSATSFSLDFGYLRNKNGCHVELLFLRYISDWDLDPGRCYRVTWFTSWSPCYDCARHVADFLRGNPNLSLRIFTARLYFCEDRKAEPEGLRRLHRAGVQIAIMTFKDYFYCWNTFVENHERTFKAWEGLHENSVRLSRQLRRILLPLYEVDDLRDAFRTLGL
How it was run: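 Compounds (up to 114 uM final) are tested against AID plus UDG using DJC20/DJC23 FRET substrate. Reactions incubate 4 hr at room temperature, receive NaOH for 30 min, and are read at Ex 540/Em 590 nm.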

[9] = Redox Reaction Profiling qHTS: Assay Interference Panel against the NCATS CANVASS Library (AID 1347401);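 note: 100% = activation by 2 µM chloranil control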
How it was run: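 Redox-cycling liability assessed as DTT-driven conversion of resazurin (5 uM, with 200 uM DTT, HEPES pH 7.3) to fluorescent resorufin. Fluorescence at 525/598 nm measured initially and after 15 min dark incubation.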

[10] = qHTS for inhibitors of Rabies Virus screened against the NCATS CANVASS Library (AID 1347402; calls by dose curve; note: series mostly up to about 46 µM; 0% is about no effect)

NCC1(CC(=O)O)CCCCC1
inactive: Potency [1] | Potency [2] | outcome [3] | Potency [4] | Potency [5] | outcome [6] | outcome [7] | outcome [8]

Cc1cccc(C)c1NC1=NCCCS1
inactive: Potency [1] | Potency [2] | outcome [3] | Potency [5] | outcome [6] | outcome [7] | outcome [8]

CC(CCc1ccccc1)NC(C)C(O)c1ccc(O)cc1 (stereo unspecified)
inactive: Potency [1] | Potency [2] | outcome [3] | outcome [6] | outcome [7] | outcome [8]

CCCN1CCC[C@@H]2Cc3[nH]ncc3C[C@H]21
inactive: Potency [1] | Potency [2] | outcome [3] | Potency [5] | outcome [6] | outcome [7] | outcome [8]

CCC1(C2=NCCN2)Cc2ccccc2O1 (stereo unspecified)
inactive: Potency [1] | Potency [2] | outcome [3] | Potency [5] | outcome [6] | outcome [7] | outcome [8]

CCCN1CCC[C@@H]2Cc3nc(N)ncc3C[C@H]21
inactive: Potency [1] | Potency [2] | outcome [3] | Potency [5] | outcome [6] | outcome [7] | outcome [8]

COc1ccc(C(CN(C)C)C2(O)CCCCC2)cc1 (stereo unspecified)
inactive: Potency [1] | Potency [2] | outcome [3] | Potency [5] | outcome [6] | outcome [7] | outcome [8]

C[C@@H]1O[C@@H](O[C@H]2C[C@@H](O)[C@]3(CO)[C@H]4[C@H](O)C[C@]5(C)[C@@H](C6=CC(=O)OC6)CC[C@]5(O)[C@@H]4CC[C@]3(O)C2)[C@H](O)[C@H](O)[C@H]1O
active: Potency [1] 44.7 nM | Potency [2] 52.8 nM | Potency [4] 37 nM
inactive: outcome [3] | Potency [5] | outcome [6] | outcome [7] | outcome [8]

CN1C[C@H](CNC(=O)OCc2ccccc2)C[C@@H]2c3cccc4c3c(cn4C)C[C@H]21
inactive: Potency [1] | Potency [2] | outcome [3] | Potency [5] | outcome [6] | outcome [7] | outcome [8]

CC(C)=CCOc1c2occc2cc2ccc(=O)oc12
inactive: Potency [1] | Potency [2] | outcome [3] | Potency [5] | outcome [6] | outcome [7] | outcome [8]

O=c1[nH]c2ccccc2n1CCCN1CCC(n2c(=O)[nH]c3cc(Cl)ccc32)CC1
inactive: Potency [2] | outcome [3] | Potency [4] | Potency [5] | outcome [6] | outcome [7] | outcome [8]

C#CCN(C)[C@H](C)Cc1ccccc1
inactive: Potency [2] | Potency [4] | Potency [5] | outcome [6]

Nc1ccncc1
inactive: Potency [1] | Potency [2] | outcome [3] | Potency [5] | outcome [6] | outcome [7] | outcome [8]

NN=C(N)N
inactive: Potency [1] | Potency [2] | outcome [3] | Potency [4] | Potency [5] | outcome [6] | outcome [7] | outcome [8]

Cn1c(CCCC(=O)O)nc2cc(N(CCCl)CCCl)ccc21
inactive: Potency [1] | Potency [2] | outcome [3] | Potency [4] | Potency [5] | outcome [6]

Cc1ncc(CNC(=O)N(CCCl)N=O)c(N)n1
inactive: Potency [1] | Potency [2] | outcome [3] | Potency [5] | outcome [6] | outcome [7] | outcome [8]

CC(=O)[C@H]1CC[C@H]2[C@@H]3CC[C@H]4C[C@H](O)CC[C@]4(C)[C@H]3C(=O)C[C@]12C
inactive: Potency [1] | Potency [2] | outcome [3] | Potency [5] | outcome [6] | outcome [7] | outcome [8]

NCCc1cc(O)c(O)cc1O
inactive: Potency [2]

CC[C@@H](CO)NC(=O)[C@@H]1C=C2c3cccc4[nH]cc(c34)C[C@H]2N(C)C1
inactive: Potency [1] | Potency [2] | outcome [3] | Potency [5] | outcome [6] | outcome [7] | outcome [8]

O=C1NCN(c2ccccc2)C12CCN(CC1COc3ccccc3O1)CC2 (stereo unspecified)
inactive: Potency [1] | Potency [2] | outcome [3] | Potency [5] | outcome [6] | outcome [7] | outcome [8]

Cn1cc(C2=C(c3cn(C4CCN(Cc5ccccn5)CC4)c4ccccc34)C(=O)NC2=O)c2ccccc21
inactive: Potency [2] | Potency [4] | Potency [5] | outcome [6]

CC(=O)[C@H]1CC[C@H]2[C@@H]3CC[C@H]4C[C@](C)(O)CC[C@]4(C)[C@H]3CC[C@]12C
inactive: Potency [1] | Potency [2] | outcome [3] | Potency [5] | outcome [6] | outcome [7] | outcome [8]

NCC(CC(=O)O)c1ccc(Cl)cc1 (stereo unspecified)
inactive: Potency [1] | activity change, negative = inhibition [2] 3.65% [at 0.727 µM] | outcome [3] | activity change, negative = inhibition [5] -7.37% [at 0.505 µM] | activity change, negative = inhibition [6] 1.39% [at 0.575 µM] | outcome [7] | outcome [8]

CC[C@@H](CO)NC(=O)[C@@H]1C=C2c3cccc4c3c(cn4C)C[C@H]2N(C)C1
inactive: Potency [1] | Potency [2] | outcome [3] | Potency [5] | outcome [6] | outcome [7] | outcome [8]

NCC(O)c1ccc(O)cc1 (stereo unspecified)
inactive: outcome [9] | outcome [10] | Potency [1] | Potency [2] | outcome [3] | Potency [5] | outcome [6] | outcome [7] | outcome [8]
